# Screening data deposited in PubChem by National Center for Advancing Translational Sciences (NCATS).
# Hits are enriched below; roughly 10% of the tested compounds scored in any of these assays.
# HEK cytotox = HEK 293 cell cytotoxicity; HEK 293 viability, ATP luminescence (CellTiter-Glo), 48-72 h; Potency, µM (highest dose often 115 µM), for inactives: at the top dose activity change, negative = cytotoxicity, most hits filed as inhibitors; 94,000 tested, 6.6% active; AID 1345083; further: nearly all actives have a fitted effect of over 60% in size
#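 HEK 293 cells seeded at 250 cells/well were exposed to compound for 48 or 72 hr at 37 degree Celsius. Viability taken as ATP content by CellTiter-Glo luminescence.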
# GPT2 inh = inhibitors of human GPT2 alanine aminotransferase; Q8TD30; Recombinant GPT2, coupled pyruvate oxidase/HRP Amplex Red fluorescence; Potency, µM (titrated, usually from 57.7 µM), for inactives: at the top dose activity change, negative = inhibition, hits mostly inhibitors; 100,000 tested, 0.25% active; AID 1671188; further: nearly all actives have a fitted effect of over 60% in size
#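 Inhibition is scored from Amplex Red fluorescence generated when pyruvate oxidase and HRP act on pyruvate released by GPT2. Reactions contain 10ng/uL enzyme, 250uM a-KG and 2mM L-alanine and run 30 min at room temperature.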
# NPR1 antag = antagonists of human natriuretic peptide receptor Npr1; AID 1347048; P16066; HEK293 hNpr1 GloSensor cGMP, ANP-stimulated luminescence; 76,000 tested, 1.6% active; Potency, µM (top dose mostly 46.3 µM), inactives show at the top dose activity change, negative = inhibition, usual class: inhibitors; calls by dose curve; further: nearly all actives have a fitted effect of over 60% in size
#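 Compound pre-incubated 30 min at room temperature on GloSensor-loaded HEK293 cells stably carrying hNpr1 and the pGS-40F cGMP biosensor. Stimulation uses hNppA at 0.1 nM final; luminescence is taken at baseline and 20 min post-agonist.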
# 3T3 cytotox = NIH 3T3 cell cytotoxicity | AID 1345082 | 94,000 tested, 4.3% active | Potency, µM (titrated, usually from 96.7 µM), for inactives: top-dose activity change, negative = cytotoxicity, hits mostly inhibitors | NIH 3T3 viability, CellTiter-Glo ATP luminescence, 48-72 h; further: nearly all actives have a fitted effect of over 55% in size
#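 ATP-dependent luminescence (CellTiter-Glo) served as the viability signal for NIH 3T3 cells treated with compound for 48 or 72 hr at 37 °C.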
# Luciferase inh = Photinus pyralis luciferase inhibition; purified P. pyralis luciferase, luminescence, biochemical; 76,000 tested, 2.5% active; AID 1347043; Potency, µM (series often up to 115 µM), most hits filed as inhibitors; further: nearly all actives have a fitted effect of over 65% in size
# Target sequence (P08659 whole entry, looked up): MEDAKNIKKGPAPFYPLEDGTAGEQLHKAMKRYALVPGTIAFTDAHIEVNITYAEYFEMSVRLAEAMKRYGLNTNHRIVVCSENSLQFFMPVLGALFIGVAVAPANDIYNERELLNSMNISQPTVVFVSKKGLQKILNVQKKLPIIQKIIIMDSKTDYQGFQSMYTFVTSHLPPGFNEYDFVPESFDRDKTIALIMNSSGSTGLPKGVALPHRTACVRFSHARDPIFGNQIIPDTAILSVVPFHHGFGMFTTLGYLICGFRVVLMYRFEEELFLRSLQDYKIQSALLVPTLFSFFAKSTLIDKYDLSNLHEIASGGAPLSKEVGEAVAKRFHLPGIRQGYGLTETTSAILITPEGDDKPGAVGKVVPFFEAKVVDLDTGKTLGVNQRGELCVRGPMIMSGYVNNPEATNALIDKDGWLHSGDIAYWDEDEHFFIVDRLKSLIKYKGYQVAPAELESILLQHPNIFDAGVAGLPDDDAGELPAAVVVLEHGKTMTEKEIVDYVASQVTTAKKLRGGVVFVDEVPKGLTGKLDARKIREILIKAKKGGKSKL
#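 Purified P. pyralis luciferase (10nM final) in 50mM Tris acetate pH 7.5, 10mM Mg acetate, 0.01% Tween-20, 0.05% BSA with 10uM D-luciferin and 10uM ATP. Compounds titrated qHTS. Luminescence imaged on CCD.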
# * marks the source's active call; other numbers are inactive results; i = inactive; ? = inconclusive; / = not tested or not shown; [ ] = dose if it differs, or a comment. Unless noted, the call rests on the fitted dose curve; in most records, active means well fitted curve in the direction sought with a large enough effect; inconclusive means small, poorly fitted or top-dose-only effect, or another doubt; inactive means no such curve, though single readings can be large; an effect the other way counts as inactive or inconclusive. On the % scale 0 is the no-effect control and ±100 the full control effect; potency means the concentration at half of the fitted maximal effect.
SMILES,HEK cytotox,GPT2 inh,NPR1 antag,3T3 cytotox,Luciferase inh
O=C(c1ccc(C(F)(F)F)cc1)N1CCC(C(=O)N2CCC(N3Cc4cccn4C3=O)CC2)CC1,?,2%,/,?,/
O=C(NCCN[S+](=O)([O-])c1cccc(C(F)(F)F)c1)c1cccc(-c2ccsc2)c1,?,-2%,/,40µM*,/
CCOCC1(C)COc2ccc(C(=O)Nc3cccc(N(C)C)c3)cc2N1 (configuration not stated),?,4%[88.5 µM],0%[70.6 µM],?,63µM*
COc1ccccc1-c1ccc(CN)cc1,?,i,/,?,/
COCCCNC(=O)C1CCN(c2nccc(Nc3ccccc3F)n2)CC1,?,2%,/,?,/
O=C(NCc1ccc2c(c1)OCO2)c1cc(-c2cccc(C(F)(F)F)c2)c2nncn2n1,-17%,i,/,-20%,/
Cc1cc(C)c2[nH]c(C(=O)NCc3nc(-c4ccccn4)no3)c(C)c2c1,?,i,-1%,?,?
COc1cccc(-c2cccc(C(=O)N3CCCC3C(=O)NC3CCCC3)c2)c1 (configuration not stated),-30%,i,/,-22%,/
O=C(NCc1cccnc1)c1ccc(N2CC3CC(C2)[C@H]2CCCC(=O)N2C3)nc1 (some centres not stated),10%,4%,-3%,5µM*,i
O=C(NC[C@H]1Cn2c(-c3ccc(Cl)cc3)cnc2CO1)c1cccnc1,22µM*,?,-4%[70.6 µM],?,?
Cc1ccc(CN2CC[C@H](c3nc4cc(C)ccc4o3)C2)cc1,?,-4%[88.5 µM],0%[70.6 µM],?,45µM*
O=C(NCCc1ccc(Cl)cc1)c1ccc2nnc(CC3CC3)n2c1,?,3%,/,?,/
CCOc1cccc2c1OC[C@@H]1CN(CC)C(=O)CCN(C(=O)COc3ccccc3)[C@H]21,-25%,/,/,?,/
Cc1ccc(C(=O)N2CCN(Cc3ccccc3-c3cccnc3)CC2)cc1,?,i,/,?,/
O=C(C1CCN([S+](=O)([O-])c2cccs2)CC1)N1CCC(N2Cc3ccccc3C2=O)CC1,?,-22%,/,?,/
COc1ccc(-c2nnc(C[C@@H]3C[C@@H](C(C)C)[C@H](CNCc4ccncc4)C=C3C)o2)cc1,25µM*,i,?,?,i
O=C(NC1CCCCCC1)c1cn2cc(-c3ccc(C(F)(F)F)cc3)sc2n1,-16%,i,/,-16%,/
Cc1cc(C)cc(-c2ccc(CN3CCCC3C(=O)N3CCCCC3)cc2)c1 (configuration not stated),?,i,/,?,/
CC(C)CCN1CCOc2cc(C(=O)Nc3nccs3)ccc2C1,100µM*,-8%[88.5 µM],-18%[70.6 µM],?,?
COc1ccc(-c2cc(N3CCCN(C(=O)Cc4ccc(C)cc4)CC3)n[nH]2)cc1,?,?,?,?,i
C1=C(c2nc(-c3ccc(N4CCOCC4)cc3)cc3c2ccn3Cc2cccnc2)CCOC1,?,i,-2%,?,i
CC1=C[C@@H](CNC(=O)CN(C)C)[C@H](C(C)C)C[C@H]1Cc1nc2ccccc2[nH]1,?,4%[88.5 µM],2%[70.6 µM],100µM*,i
COc1ccc(CCNC(=O)C2CCc3nnc(CNC(C)=O)n32)cc1 (configuration not stated),-12%,3%,/,-20%,/
COc1ccc(-c2cnc3[nH]cc(CC(=O)Nc4ccncc4)c3c2)cc1,?,5%[88.5 µM],?,32µM*,i
CNC(=O)c1cc(C2CC2)nc2c1c(C1CCCN([S+](=O)([O-])C(C)C)C1)nn2C (configuration not stated),-18%,/,/,-16%,/
SMILES,HEK cytotox,GPT2 inh,NPR1 antag,3T3 cytotox,Luciferase inh
O=C(NCc1nnc2ccc(-c3ccccc3)nn12)c1cc(Cl)ccc1F,?,i,7%,-27%,i
CCN(CC)CCNC(=O)c1c(-c2ccccc2)cc(=O)n2c1CCC2,-7%,i,/,-21%,/
CCn1nccc1C(=O)N1CCC(N2C(=O)[C@H]3CN(Cc4ccccc4)C[C@H]3C2=O)CC1,-27%,-30%,/,-26%,/
Cc1ccc(-c2cc(N3CCC(CNC(=O)c4cccc(N(C)C)c4)CC3)n[nH]2)cc1,?,4%,-20%,?,?
O=C(c1ccc2n[nH]nc2c1)N1CCC2(CC1)Nc1ccccc1NC2=O,-29%,?,5%,-13%,i
CC[C@H]1CN(C(C)=O)CC[C@H]1CC(=O)Nc1nccs1,112µM*,?,-20%[70.6 µM],100µM*,i
COc1ccc(NC(=O)Cn2c(C)cc3nc4n(c(=O)c32)CCCC4)cc1Cl,-6%,2%,-4%,-15%,i
C[C@@H]1CN(c2cc(C3CC3)ncn2)C[C@@]1(O)C1CCC1,?,-30%,3%,-22%,i
COCCNC(=O)c1ccc(OC2CCN(C/C=C/c3ccc(F)cc3)CC2)c(Cl)c1,45µM*,5%,?,?,i
COc1ccc(-c2cnc3n[nH]c(-c4ccc(OC)c(F)c4)c3n2)cn1,?,-8%[88.5 µM],1%[70.6 µM],?,i
CC(=O)NC1CCCN(c2ccc3nnc(C)n3n2)C1 (configuration not stated),-4%[172 µM],/,/,-4%[138 µM],/
O=C(NC1CCCCC1)N1Cc2[nH]cnc2C[C@H]1c1nc(-c2ccc(Cl)cc2)no1,i,-24%[88.5 µM],-5%[70.6 µM],-27%[174 µM],?
Cc1noc(C)c1[S+](=O)([O-])N1CCCC1C(=O)N1CCC(N2CCOCC2=O)CC1 (configuration not stated),i,2%,/,-7%,/
COc1cccc(CNC(=O)c2cc(-c3ccsc3)c3nncn3n2)c1,?,-6%,/,?,/
CC(C)(C)c1ccc(C(=O)Nc2ccc(C(O)[C@H]3COCC(=O)N3Cc3ccccn3)cc2)cc1 (some centres not stated),?,1%,-15%,?,16µM*
COc1ncc(-c2ccnc(-c3nnc(C)n3CCc3ccccc3)c2)cn1,-5%[172 µM],4%[88.5 µM],5%[70.6 µM],100µM*,i
Cc1ccccc1-c1cc(-c2c(C)noc2C)cc2c1C(=O)N(C)C2,?,-15%[88.5 µM],-1%[70.6 µM],?,i
COc1ccc2nc([C@H]3CCN(CC(C)C)C3)[nH]c2c1,89µM*,-20%[88.5 µM],-14%[70.6 µM],112µM*,i
O=C(c1cccnc1)N1CCC2(CC1)CC(N(Cc1ccc(F)cc1)C1CC1)CCO2 (configuration not stated),?,i,-15%,-14%,i
O=C(CN1C(=O)NC(c2ccc(Cl)cc2)C2=C1COC2=O)Nc1cc(F)ccc1F (configuration not stated),45µM*,1%,-17%,?,i
Cc1ccc(-c2ccc(C(=O)NCCCn3ccnc3C(C)C)cn2)cc1C,40µM*,i[11.5 µM],-5%,?,?
CC(=O)Nc1cccc(-c2ncc3c(n2)OCCN(Cc2ccccc2)C3=O)c1,?,i,-1%[70.6 µM],?,?
